# From PubChem BioAssay (EPA / NIEHS)
# Calls of active or inactive are those of the source. How the source made its calls: active means hit-call score of the fitted dose curve at least 0.9, where 1 is the maximum; inactive means score below 0.9.
# Columns and labels:
# [1] = biological target: Transcription factor E2F1 (Homo sapiens) (UniProt Q01094); assay: ATG_E2F_CIS: Attagene CIS-FACTORIAL HepG2 Assay for human E2F Transcription Factor 1 (AID 2282935); settings: HepG2 Attagene cis-reporter, E2F reporter RNA transcripts; actives raise or lower the signal
# How it was run: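 Gain or loss of reporter transcript, fitted against DMSO, reflects E2F1-driven transcription. Transiently transfected HepG2 dosed 24 h before RNA isolation. Quantified by fluorescent RT-PCR products separated by capillary electrophoresis.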
# [2] = ATG_E_Box_CIS: Attagene CIS-FACTORIAL HepG2 Assay for human Enhancer Box (E-box) (AID 2282936); settings: HepG2 E-box cis-reporter transcription, actives raise or lower the signal
# How it was run: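 E-box-driven reporter transcripts measured in transiently transfected HepG2 after 24 h exposure: RNA reverse-transcribed, PCR-amplified, fluorescently labelled, digested and resolved by capillary electrophoresis. Gain or loss relative to DMSO.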
# [3] = ATG_M_61_CIS: Attagene CIS-FACTORIAL HepG2 Assay for M61 Transcription Factor (Internal Marker) (AID 2282937); settings: HepG2 Attagene CIS-FACTORIAL M61 internal marker reporter; actives raise or lower the signal
# How it was run: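 HepG2 cells transiently transfected with cis-element-driven multiple reporter transcription units, dosed for 24 h. Reporter mRNA measured by RT-PCR, 6-FAM primer-extension labelling, HpaI digestion and capillary electrophoresis; bidirectional fit versus DMSO baseline.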
# [4] = ATG_EGR_CIS: Attagene CIS-FACTORIAL HepG2 Assay for human Early Growth Response 1 (EGR1) (AID 2282938); settings: HepG2 Attagene CIS-FACTORIAL EGR reporter mRNA; actives raise or lower the signal
# How it was run: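 HepG2 cells transiently transfected with cis-promoter-driven multiplexed reporter transcription units; reporter mRNA measured 24 h after compound dosing by RT-PCR, 6-FAM primer extension, HpaI digestion and capillary electrophoresis. Bidirectional fit versus DMSO baseline.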
# [5] = ATG_ERE_CIS: Attagene CIS-FACTORIAL HepG2 Assay for Estrogen Response Element (ERE) (AID 2282940); settings: HepG2 ERE cis-reporter, Attagene RNA transcript; actives raise or lower the signal
# How it was run: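 After 24 h compound treatment, RNA from transfected HepG2 cells was reverse-transcribed, reporter cDNA PCR-amplified, FAM-labelled, HpaI-cut and resolved by capillary electrophoresis. ERE-driven cis reporter transcripts reflect endogenous factors; gain or loss scored against DMSO.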
# [6] = ATG_Ets_CIS: Attagene CIS-FACTORIAL HepG2 Assay for human Erythroblast Transformation Specific (ETS) (AID 2282941); settings: HepG2 ETS cis-reporter transcription, actives raise or lower the signal
# How it was run: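 Cis-regulated reporter mRNA induction in HepG2 (transient transfection), 24 h exposure, RT-PCR plus capillary electrophoresis detection; DMSO serves as negative control and baseline.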
# [7] = biological target: Hepatocyte nuclear factor 3-beta (Homo sapiens) (UniProt Q9Y261); assay: ATG_FoxA2_CIS: Attagene CIS-FACTORIAL HepG2 Assay for human Forkhead box A2 (FOXA2) (AID 2282942); settings: HepG2 cis-reporter transcription factor activity, 24 h; actives raise or lower the signal
# How it was run: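 HepG2 cells transiently transfected with multiple cis-regulated reporter transcription units, dosed for 24 h. Reporter mRNA measured by RT-PCR, 6-FAM labelling, HpaI digestion and capillary electrophoresis; bidirectional fitting against DMSO baseline.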
# [8] = ATG_FoxO_CIS: Attagene CIS-FACTORIAL HepG2 Assay for human Forkhead box O (FoxO) (AID 2282943); settings: HepG2 Attagene cis-reporter, FoxO element, mRNA; actives raise or lower the signal
# How it was run: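 HepG2, transient MRTU transfection (cis element, endogenous TFs). Dose 24 h. TriZol RNA → oligo(dT) RT → PCR → 6-FAM primer extension → HpaI cut → CE. Gain/loss vs DMSO.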
# [9] = ATG_GLI_CIS: Attagene CIS-FACTORIAL HepG2 Assay for human Zinc Finger Protein GLI1 (AID 2282945); settings: HepG2, Attagene cis-factorial reporter mRNA, GLI element; actives raise or lower the signal
# How it was run: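 Bidirectional curve fits relative to DMSO, using reporter mRNA levels from RT-PCR plus capillary electrophoresis. Cells were HepG2 transiently carrying cis-regulated reporter constructs, harvested 24 h after dosing.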
# [10] = ATG_GRE_CIS: Attagene CIS-FACTORIAL HepG2 Assay for human Glucocorticoid Response Elements (GRE) (AID 2282947); settings: HepG2 GRE cis-reporter, Attagene multiplex mRNA; actives raise or lower the signal
# How it was run: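 Reporter transcripts read by RT-PCR with capillary electrophoresis fluorescence after a 24 h chemical exposure of HepG2 cells transiently transfected with multiple cis-element reporter units. Gain or loss fitted against DMSO.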
# [11] = ATG_ISRE_CIS: Attagene CIS-FACTORIAL HepG2 Assay for human Interferon Regulatory Factor 1 (IRF1) binding to an Interferon-Stimulated Response Element (ISRE) (AID 2282948); settings: HepG2 ISRE cis-reporter (Attagene), mRNA transcription readout; actives raise or lower the signal
# How it was run: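 Multiplexed mRNA reporter readout in human liver HepG2 cells: cis-element-driven reporters transfected, compound added for 24 h, transcripts amplified, fluorescently labelled and sized by capillary electrophoresis; curve fitting bidirectional against DMSO.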
# [12] = ATG_M_32_CIS: Attagene CIS-FACTORIAL HepG2 Assay for M32 Transcription Factor (Internal Marker) (AID 2282949); settings: HepG2 Attagene cis-factorial M32 reporter, mRNA; actives raise or lower the signal;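 further: background control marker of the multiplexed CIS panel rather than a real target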
# How it was run: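 HepG2 transfectants (cis-regulated reporter transcription units) dosed 24 h. Reporter mRNA by RT-PCR plus CE, analysed as gain or loss relative to DMSO.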
# [13] = ATG_M_06_CIS: Attagene CIS-FACTORIAL HepG2 Assay for M06 Transcription Factor (Internal Marker) (AID 2282950); settings: HepG2 Attagene CIS-FACTORIAL M06 internal marker reporter; actives raise or lower the signal
# How it was run: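 Serves as a background control readout. Transfected HepG2 exposed to compounds for 24 h, then reporter transcripts quantified by fluorescent RT-PCR and capillary electrophoresis. Both directions fitted against DMSO baseline.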
# [14] = biological target: Hypoxia-inducible factor 1-alpha (Homo sapiens) (UniProt Q16665); assay: ATG_HIF1a_CIS: Attagene CIS-FACTORIAL HepG2 Assay for human Hypoxia Inducible Factor 1 (HIF1A) (AID 2282951); settings: HepG2 Attagene cis-factorial HIF1a reporter transcription; actives raise or lower the signal
# How it was run: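 HepG2 cells transiently transfected with multiplexed cis-promoter reporter units; reporter mRNA read 24 h after dosing by RT-PCR, 6-FAM primer-extension labelling, HpaI digestion and capillary electrophoresis. Bidirectional fit versus DMSO baseline.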
# [15] = biological target: Hepatocyte nuclear factor 6 (Homo sapiens) (UniProt Q9UBC0); assay: ATG_HNF6_CIS: Attagene CIS-FACTORIAL HepG2 Assay for human Hepatocyte Nuclear Factor 6 (HNF6) (AID 2282952); settings: HepG2 Attagene cis-factorial HNF6 reporter transcription; actives raise or lower the signal
# How it was run: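 First, HepG2 cells were transfected with the multiplexed cis reporter library and dosed with chemical for 24 h. Next, RNA was reverse-transcribed, PCR-amplified and fluorescently labelled. Finally, HpaI-digested fragments were read by capillary electrophoresis.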
# [16] = biological target: Heat shock factor protein 1 (Homo sapiens) (UniProt Q00613); assay: ATG_HSE_CIS: Attagene CIS-FACTORIAL HepG2 Assay for human Heat Shock Transcription Factor 1 (HSE) (AID 2282953); settings: HepG2 HSE cis-reporter, Attagene RNA transcription; actives raise or lower the signal
# How it was run: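 Endogenous transcription factor activity in transiently transfected HepG2, read as reporter mRNA by RT-PCR with fluorescent capillary electrophoresis after 24 h. Gain or loss of signal fitted versus DMSO baseline.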
# [17] = ATG_MRE_CIS: Attagene CIS-FACTORIAL HepG2 Assay for human Metal Responsive Element (MRE) (AID 2282954); settings: HepG2 MRE cis-reporter transcription, Attagene multiplex; actives raise or lower the signal
# How it was run: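 Endogenous MRE-dependent transcription read as reporter mRNA in transiently transfected human HepG2 cells at 24 h. RNA reverse-transcribed, PCR-amplified, labelled and resolved by capillary electrophoresis; gain or loss relative to DMSO.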
# [18] = ATG_GATA_CIS: Attagene CIS-FACTORIAL HepG2 Assay for human GATA Binding Protein (AID 2282944); settings: HepG2 GATA cis-element reporter, Attagene multiplex mRNA; actives raise or lower the signal
# How it was run: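 Reporter transcripts from a GATA cis-regulated unit, among multiplexed reporters in transfected HepG2 cells, were measured by RT-PCR with capillary electrophoresis after 24 h dosing. Induction or loss scored relative to DMSO.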
# [19] = biological target: Bile acid receptor (Homo sapiens) (UniProt Q96RI1); assay: ATG_IR1_CIS: Attagene CIS-FACTORIAL HepG2 Assay for human Nuclear Receptor Subfamily 1 Group H Member 4 (NR1H4), IR1 submotif (AID 2282946); settings: IR1 reporter transcription, actives raise or lower the signal
# How it was run: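 HepG2 cells transiently transfected with multiplexed cis-element reporter units read endogenous transcription factor activity. After 24 h compound exposure, reporter mRNA was quantified by RT-PCR, fluorescent labelling, HpaI digestion and capillary electrophoresis; bidirectional fitting versus DMSO baseline.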
# [20] = ATG_M_19_CIS: Attagene CIS-FACTORIAL HepG2 Assay for M19 Transcription Factor (Internal Marker) (AID 2282939); settings: HepG2 Attagene CIS-FACTORIAL M19 internal marker reporter; actives raise or lower the signal
# How it was run: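 Internal marker readout, fitted in both directions against DMSO, from HepG2 cells carrying transfected cis-element reporter constructs; RT-PCR and capillary electrophoresis of reporter mRNA after 24 h exposure.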
# Hypoxia-inducible factor 1-alpha (Homo sapiens), sequence (Q16665 whole entry, looked up): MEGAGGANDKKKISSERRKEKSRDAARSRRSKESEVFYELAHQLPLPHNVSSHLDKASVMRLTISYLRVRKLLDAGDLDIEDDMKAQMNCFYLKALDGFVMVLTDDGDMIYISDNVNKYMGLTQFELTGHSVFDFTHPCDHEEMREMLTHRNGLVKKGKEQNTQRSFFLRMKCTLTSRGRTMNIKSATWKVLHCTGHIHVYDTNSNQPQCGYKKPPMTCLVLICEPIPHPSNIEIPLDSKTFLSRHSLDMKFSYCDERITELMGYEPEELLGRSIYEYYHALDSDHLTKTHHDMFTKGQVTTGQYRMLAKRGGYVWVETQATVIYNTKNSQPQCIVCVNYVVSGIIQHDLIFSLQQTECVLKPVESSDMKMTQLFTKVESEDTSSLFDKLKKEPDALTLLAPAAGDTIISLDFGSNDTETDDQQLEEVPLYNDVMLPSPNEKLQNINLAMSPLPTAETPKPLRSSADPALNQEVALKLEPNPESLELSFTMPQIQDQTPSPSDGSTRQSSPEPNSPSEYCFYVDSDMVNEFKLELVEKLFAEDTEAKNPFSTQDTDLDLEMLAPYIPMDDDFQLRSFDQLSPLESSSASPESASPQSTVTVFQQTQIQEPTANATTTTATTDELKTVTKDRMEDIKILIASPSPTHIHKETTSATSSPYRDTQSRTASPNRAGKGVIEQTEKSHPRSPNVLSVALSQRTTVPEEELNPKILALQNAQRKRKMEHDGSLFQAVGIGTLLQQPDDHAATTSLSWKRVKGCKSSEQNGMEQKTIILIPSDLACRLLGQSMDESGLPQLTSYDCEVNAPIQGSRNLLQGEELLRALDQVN
# Heat shock factor protein 1 (Homo sapiens), sequence (Q00613 whole entry, looked up): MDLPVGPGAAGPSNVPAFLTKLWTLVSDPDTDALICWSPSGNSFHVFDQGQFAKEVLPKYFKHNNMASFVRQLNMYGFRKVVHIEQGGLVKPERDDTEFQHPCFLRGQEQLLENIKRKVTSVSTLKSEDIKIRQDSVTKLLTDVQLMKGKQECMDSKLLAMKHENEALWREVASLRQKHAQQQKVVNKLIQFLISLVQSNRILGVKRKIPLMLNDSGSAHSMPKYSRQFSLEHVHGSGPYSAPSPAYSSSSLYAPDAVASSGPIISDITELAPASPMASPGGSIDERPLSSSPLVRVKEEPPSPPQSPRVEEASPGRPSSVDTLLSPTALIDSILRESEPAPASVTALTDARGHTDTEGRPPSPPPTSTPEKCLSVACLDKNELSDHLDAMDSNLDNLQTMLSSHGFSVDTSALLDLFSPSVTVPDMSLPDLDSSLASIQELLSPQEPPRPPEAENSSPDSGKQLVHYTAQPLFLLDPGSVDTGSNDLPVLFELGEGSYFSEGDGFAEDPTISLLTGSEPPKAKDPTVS
# Hepatocyte nuclear factor 6 (Homo sapiens), sequence (Q9UBC0 whole entry, looked up, the tested form may be a part): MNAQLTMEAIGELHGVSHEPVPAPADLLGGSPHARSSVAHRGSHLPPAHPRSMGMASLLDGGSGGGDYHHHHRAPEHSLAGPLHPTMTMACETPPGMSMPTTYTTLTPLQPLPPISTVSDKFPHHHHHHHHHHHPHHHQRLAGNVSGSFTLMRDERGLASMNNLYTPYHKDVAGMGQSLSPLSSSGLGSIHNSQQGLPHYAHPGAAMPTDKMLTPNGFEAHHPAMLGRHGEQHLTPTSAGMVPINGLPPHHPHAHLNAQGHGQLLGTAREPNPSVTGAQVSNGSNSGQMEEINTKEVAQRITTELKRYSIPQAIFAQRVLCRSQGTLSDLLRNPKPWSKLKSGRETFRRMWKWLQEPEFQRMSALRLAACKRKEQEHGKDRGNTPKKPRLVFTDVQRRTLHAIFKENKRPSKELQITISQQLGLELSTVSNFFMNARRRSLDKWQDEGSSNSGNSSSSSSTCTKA
# Transcription factor E2F1 (Homo sapiens), sequence (Q01094 whole entry, looked up): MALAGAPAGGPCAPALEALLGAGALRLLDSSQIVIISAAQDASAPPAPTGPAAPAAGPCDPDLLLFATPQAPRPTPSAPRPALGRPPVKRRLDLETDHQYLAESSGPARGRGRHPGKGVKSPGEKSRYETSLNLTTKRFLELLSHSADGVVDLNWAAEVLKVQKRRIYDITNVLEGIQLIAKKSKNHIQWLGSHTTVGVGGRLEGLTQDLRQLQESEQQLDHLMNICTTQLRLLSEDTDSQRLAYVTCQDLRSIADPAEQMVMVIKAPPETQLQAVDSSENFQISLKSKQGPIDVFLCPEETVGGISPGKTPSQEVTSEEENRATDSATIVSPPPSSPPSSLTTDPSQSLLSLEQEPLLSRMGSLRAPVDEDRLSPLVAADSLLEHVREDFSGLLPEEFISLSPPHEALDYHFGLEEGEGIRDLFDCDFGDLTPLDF
# Hepatocyte nuclear factor 3-beta (Homo sapiens), sequence (Q9Y261 whole entry, looked up): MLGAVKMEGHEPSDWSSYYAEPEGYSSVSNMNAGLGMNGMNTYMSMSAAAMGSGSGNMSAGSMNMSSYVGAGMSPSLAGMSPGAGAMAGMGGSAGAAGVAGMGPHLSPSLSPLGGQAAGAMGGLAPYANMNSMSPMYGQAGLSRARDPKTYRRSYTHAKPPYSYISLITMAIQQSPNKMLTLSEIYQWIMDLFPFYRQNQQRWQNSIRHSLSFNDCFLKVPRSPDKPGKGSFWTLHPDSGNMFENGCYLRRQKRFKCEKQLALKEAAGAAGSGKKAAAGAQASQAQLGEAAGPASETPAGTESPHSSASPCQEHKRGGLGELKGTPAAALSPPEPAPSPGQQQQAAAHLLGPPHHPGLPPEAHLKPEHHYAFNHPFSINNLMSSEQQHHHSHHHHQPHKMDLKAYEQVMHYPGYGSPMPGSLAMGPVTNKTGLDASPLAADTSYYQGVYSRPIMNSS
# Bile acid receptor (Homo sapiens), sequence (Q96RI1 whole entry, looked up): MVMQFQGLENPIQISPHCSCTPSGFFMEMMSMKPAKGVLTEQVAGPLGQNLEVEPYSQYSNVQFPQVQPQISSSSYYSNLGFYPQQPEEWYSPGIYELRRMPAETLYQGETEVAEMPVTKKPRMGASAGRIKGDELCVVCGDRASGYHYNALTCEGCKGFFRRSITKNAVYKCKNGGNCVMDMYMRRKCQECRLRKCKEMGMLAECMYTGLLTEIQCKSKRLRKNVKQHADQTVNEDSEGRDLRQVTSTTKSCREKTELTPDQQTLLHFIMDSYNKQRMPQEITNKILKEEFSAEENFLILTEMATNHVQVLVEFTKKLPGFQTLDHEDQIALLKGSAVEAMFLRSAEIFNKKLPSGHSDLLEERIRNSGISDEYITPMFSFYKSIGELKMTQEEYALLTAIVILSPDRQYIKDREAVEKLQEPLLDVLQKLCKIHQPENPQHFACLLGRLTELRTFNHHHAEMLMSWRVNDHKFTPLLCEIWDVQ
compound,measurement,setting,value
C=C(C)CN(CC)c1c([N+](=O)[O-])cc(C(F)(F)F)cc1[N+](=O)[O-],outcome,[1],inactive
same,outcome,[2],inactive
same,outcome,[3],inactive
same,outcome,[4],inactive
same,AC50,[5],31.2 µM (active)
same,outcome,[6],inactive
same,outcome,[7],inactive
same,outcome,[8],inactive
same,outcome,[9],inactive
same,outcome,[10],inactive
same,outcome,[11],inactive
same,outcome,[12],inactive
same,outcome,[13],inactive
same,outcome,[14],inactive
same,outcome,[15],inactive
same,outcome,[16],inactive
same,outcome,[17],inactive
CO/N=C(/C1=NOCCO1)c1ccccc1Oc1ncnc(Oc2ccccc2Cl)c1F,outcome,[1],inactive
same,outcome,[2],inactive
same,outcome,[3],inactive
same,AC50,[4],2.61 µM (active)
same,outcome,[5],inactive
same,outcome,[6],inactive
same,outcome,[7],inactive
same,outcome,[8],inactive
same,outcome,[18],inactive
same,outcome,[9],inactive
same,outcome,[19],inactive
same,outcome,[10],inactive
same,AC50,[11],4.82 µM (active)
same,outcome,[12],inactive
same,outcome,[13],inactive
same,outcome,[14],inactive
same,outcome,[15],inactive
same,AC50,[16],17.8 µM (active)
same,AC50,[17],8.64 µM (active)
N#Cc1c(Cl)cccc1Cl,outcome,[1],inactive
same,outcome,[2],inactive
same,outcome,[4],inactive
same,outcome,[20],inactive
same,outcome,[5],inactive
same,outcome,[6],inactive
same,outcome,[7],inactive
same,outcome,[8],inactive
same,outcome,[18],inactive
same,outcome,[9],inactive
same,outcome,[10],inactive
same,outcome,[11],inactive
same,outcome,[12],inactive
same,outcome,[13],inactive
same,outcome,[14],inactive
same,outcome,[15],inactive
same,outcome,[16],inactive
same,outcome,[17],inactive
